PubChem BioAssay AID1159580 (chemical genetic matrix, 2015)
Out of some 5,500 compounds screened, about 2,000 (36%) were called active. Roughly 18% stayed inconclusive and do not appear here. No stated cut-off is given here; in the data, active means normalized growth mostly below about 0.91 (no sharp cut-off); inconclusive means no clear call, values can overlap the other calls; inactive means mostly above about 0.92. The list shows a part of the results.

Assay: chemical genetic growth profiling, strain panel (AID 1159580);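 further: tested at 20 µM; growth read once vehicle control cultures reached saturation at 30 °C; 1 = growth at the plate median or of vehicle wells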
Settings: growth OD

Measured: normalized growth

Oc1ccc2c3c1OC1[C@@H](O)CC[C@@]4(O)[C@@H](C2)N(CC2CCC2)CC[C@]314 (some centres not stated)
inactive: S. cerevisiae deletion strains, locus YJR075W, strain HOC1, stronger effect = lower value 1.03 | S. cerevisiae deletion strains, locus YKL009W, strain mrt4, stronger effect = lower value 1 | S. cerevisiae deletion strains, locus YKL068W, stronger effect = lower value 1.01 | S. cerevisiae deletion strains, locus YKL085W, strain MDH1 (second series), stronger effect = lower value 1 | S. cerevisiae deletion strains, locus YKL085W, strain MDH1, stronger effect = lower value 1 | S. cerevisiae deletion strains, locus YKL160W, strain elf1, stronger effect = lower value 0.992 | S. cerevisiae deletion strains, locus YKL190W, strain CNB1, stronger effect = lower value 1.01 | S. cerevisiae deletion strains, locus YKR001C, strain vps1, stronger effect = lower value 1.01 | S. cerevisiae deletion strains, locus YKR026C, strain gcn3, stronger effect = lower value 0.952 | S. cerevisiae deletion strains, locus YKR091W, strain srl3, stronger effect = lower value 0.992 | S. cerevisiae deletion strains, locus YLL001W, strain dnm1, stronger effect = lower value 0.978 | S. cerevisiae deletion strains, locus YLL026W, stronger effect = lower value 0.999 | S. cerevisiae deletion strains, locus YLL041C, strain sdh2, stronger effect = lower value 0.993 | S. cerevisiae deletion strains, locus YLR027C, strain aat2, stronger effect = lower value 1 | S. cerevisiae deletion strains, locus YLR039C, strain RIC1, stronger effect = lower value 1.04 | S. cerevisiae deletion strains, locus YLR058C, strain SHM2, stronger effect = lower value 1.02 | S. cerevisiae deletion strains, locus YLR102C, strain apc9, stronger effect = lower value 1.01 | S. cerevisiae deletion strains, locus YLR113W, strain HOG1, stronger effect = lower value 0.971 | S. cerevisiae deletion strains, locus YLR221C, strain rsa3, stronger effect = lower value 1.02 | S. cerevisiae deletion strains, locus YLR258W, strain gsy2, stronger effect = lower value 1.01 | S. cerevisiae deletion strains, locus YLR262C, strain YPT6 (second series), stronger effect = lower value 0.986 | S. cerevisiae deletion strains, locus YLR262C, strain YPT6, stronger effect = lower value 1.01 | S. cerevisiae deletion strains, locus YLR268W, strain sec22, stronger effect = lower value 1.06 | S. cerevisiae deletion strains, locus YLR320W, strain mms22, stronger effect = lower value 1.01 | S. cerevisiae deletion strains, locus YLR330W, strain CHS5, stronger effect = lower value 1.01 | S. cerevisiae deletion strains, locus YLR342W, strain FKS1 (second series), stronger effect = lower value 1.01 | S. cerevisiae deletion strains, locus YLR342W, strain FKS1, stronger effect = lower value 1 | S. cerevisiae deletion strains, locus YLR357W, strain rsc2, stronger effect = lower value 0.967 | S. cerevisiae deletion strains, locus YLR370C, strain arc18, stronger effect = lower value 0.989 | S. cerevisiae deletion strains, locus YLR371W, strain rom2, stronger effect = lower value 1.02 | S. cerevisiae deletion strains, locus YLR384C, strain iki3, stronger effect = lower value 0.991 | S. cerevisiae deletion strains, locus YLR418C, strain cdc73, stronger effect = lower value 1.03 | S. cerevisiae deletion strains, locus YML016C, strain PPZ1, stronger effect = lower value 1.01 | S. cerevisiae deletion strains, locus YML032C, strain rad52, stronger effect = lower value 1.03 | S. cerevisiae deletion strains, locus YML120C, strain ndi1, stronger effect = lower value 1 | S. cerevisiae deletion strains, locus YML124C, strain tub3, stronger effect = lower value 1.01 | S. cerevisiae deletion strains, locus YMR058W, strain fet3, stronger effect = lower value 1.02 | S. cerevisiae deletion strains, locus YMR078C, strain ctf18, stronger effect = lower value 1.02 | S. cerevisiae deletion strains, locus YMR125W, strain sto1, stronger effect = lower value 0.982 | S. cerevisiae deletion strains, locus YMR129W, stronger effect = lower value 1 | S. cerevisiae deletion strains, locus YMR205C, strain PFK2, stronger effect = lower value 0.993 | S. cerevisiae deletion strains, locus YMR223W, strain ubp8, stronger effect = lower value 1.01 | S. cerevisiae deletion strains, locus YMR231W, strain pep5, stronger effect = lower value 1 | S. cerevisiae deletion strains, locus YMR263W, strain SAP30, stronger effect = lower value 1.02 | S. cerevisiae deletion strains, locus YMR307W, strain GAS1, stronger effect = lower value 1.04 | S. cerevisiae deletion strains, locus YNL067W, strain RPL9B, stronger effect = lower value 1.03 | S. cerevisiae deletion strains, locus YNL071W, strain lat1, stronger effect = lower value 1 | S. cerevisiae deletion strains, locus YNL128W, strain TEP1, stronger effect = lower value 1.03 | S. cerevisiae deletion strains, locus YNL153C, strain GIM3, stronger effect = lower value 1.03 | S. cerevisiae deletion strains, locus YNL183C, strain NPR1, stronger effect = lower value 0.914 | S. cerevisiae deletion strains, locus YNL209W, strain ssb2, stronger effect = lower value 1.01 | S. cerevisiae deletion strains, locus YNL233W, strain BNI4, stronger effect = lower value 1.02 | S. cerevisiae deletion strains, locus YNL248C, strain rpa49, stronger effect = lower value 0.92 | S. cerevisiae deletion strains, locus YNL250W, strain rad50, stronger effect = lower value 1.01 | S. cerevisiae deletion strains, locus YNL271C, strain bni1, stronger effect = lower value 1.01 | S. cerevisiae deletion strains, locus YNL298W, strain CLA4, stronger effect = lower value 1.01 | S. cerevisiae deletion strains, locus YNL307C, strain MCK1, stronger effect = lower value 1.01 | S. cerevisiae deletion strains, locus YNL322C, strain KRE1 (second series), stronger effect = lower value 0.999 | S. cerevisiae deletion strains, locus YNL322C, strain KRE1, stronger effect = lower value 1.01 | S. cerevisiae deletion strains, locus YNR049C, strain mso1, stronger effect = lower value 0.988 | S. cerevisiae deletion strains, locus YNR052C, strain pop2, stronger effect = lower value 1.01 | S. cerevisiae deletion strains, locus YOL006C, strain TOP1, stronger effect = lower value 1.04 | S. cerevisiae deletion strains, locus YOL012C, strain htz1 0.773 | S. cerevisiae deletion strains, locus YOL147C, strain pex11, stronger effect = lower value 1.01 | S. cerevisiae deletion strains, locus YOR001W, strain rrp6, stronger effect = lower value 0.997 | S. cerevisiae deletion strains, locus YOR061W, strain CKA2, stronger effect = lower value 1.01 | S. cerevisiae deletion strains, locus YOR069W, strain VPS5, stronger effect = lower value 1.01 | S. cerevisiae deletion strains, locus YOR070C, strain gyp1, stronger effect = lower value 1 | S. cerevisiae deletion strains, locus YOR080W, strain dia2, stronger effect = lower value 0.988 | S. cerevisiae deletion strains, locus YOR083W, strain WHI5, stronger effect = lower value 0.987 | S. cerevisiae deletion strains, locus YOR106W, strain vam3, stronger effect = lower value 0.993 | S. cerevisiae deletion strains, locus YOR136W, strain idh2, stronger effect = lower value 1.02 | S. cerevisiae deletion strains, locus YOR144C, strain elg1, stronger effect = lower value 1.01 | S. cerevisiae deletion strains, locus YOR184W, strain ser1, stronger effect = lower value 1.01 | S. cerevisiae deletion strains, locus YOR231W, strain MKK1, stronger effect = lower value 0.96 | S. cerevisiae deletion strains, locus YOR265W, strain rbl2, stronger effect = lower value 1 | S. cerevisiae deletion strains, locus YOR270C, strain vph1, stronger effect = lower value 0.997 | S. cerevisiae deletion strains, locus YOR290C, strain snf2, stronger effect = lower value 1.02 | S. cerevisiae deletion strains, locus YOR316C, strain cot1, stronger effect = lower value 1.02 | S. cerevisiae deletion strains, locus YPL051W, strain arl3, stronger effect = lower value 1.01 | S. cerevisiae deletion strains, locus YPL055C, strain LGE1, stronger effect = lower value 1.05 | S. cerevisiae deletion strains, locus YPL078C, strain atp4, stronger effect = lower value 0.984 | S. cerevisiae deletion strains, locus YPL106C, strain sse1, stronger effect = lower value 1.01 | S. cerevisiae deletion strains, locus YPL240C, strain hsp82, stronger effect = lower value 0.997 | S. cerevisiae deletion strains, locus YPL241C, strain CIN2, stronger effect = lower value 1.01 | S. cerevisiae deletion strains, locus YPL256C, strain CLN2, stronger effect = lower value 0.972 | S. cerevisiae deletion strains, locus YPR119W, strain clb2, stronger effect = lower value 1.01 | S. cerevisiae deletion strains, locus YPR141C, strain kar3, stronger effect = lower value 1.02 | S. cerevisiae deletion strains, locus YPR163C, strain tif3, stronger effect = lower value 1.01 | S. cerevisiae deletion strains, locus YPR167C, strain met16, stronger effect = lower value 1.02 | S. cerevisiae deletion strains, strain wtn01, stronger effect = lower value 1.02 | S. cerevisiae strains, strain wild type, stronger effect = lower value 1.02
